Structures can show the parent of a compound that is named as a salt. ± gives the standard error. Out of some 1,300 compounds screened, about 130 (10%) showed an effect of 50% or more. For the sample, strong results were picked, then their nearest neighbours and some compounds at random.
System: Trichoderma virens ATCC 9645
Assay: growth yield (OD600) with compound + IPBC relative to untreated control; higher = less growth inhibition
Details: compound concentration: 100 uM, IPBC concentration: 200 ng/ml
In short: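 For each 96-well plate, 100 μl aliquots were prepared with Trichoderma virens ATCC 9645 spores suspended at 15,000 spores ml^−1 in potato dextrose broth. The spores had been harvested from potato dextrose agar plates after 7 days. Library compounds were present at 100 μM final, some wells also receiving a biocide at 200 ng ml^−1, and plates were grown at 30 °C with OD600 read on a BioTek EL800 at 40 h and 72 h. Reported growth, relative to the control lacking both agents, is the mean of duplicate screens.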

Row | Compound | growth yield (40 h) [%] | growth yield (72 h) [%]
1 | CCOC(=O)[C@@](C)(N)Cc1ccc(O)c(O)c1 [Methyldopate hydrochloride] + CCCCNC(=O)OCC#CI [3-iodo-2-propynyl butylcarbamate (IPBC)] | 110 ± 6 | 106 ± 6.2
2 | OCCN1CCN(CCCN2c3ccccc3C=Cc3ccccc32)CC1 [Opipramol dihydrochloride] + CCCCNC(=O)OCC#CI [3-iodo-2-propynyl butylcarbamate (IPBC)] | 69.57 ± 0.64 | 92.4 ± 3
3 | Cc1ncc([N+](=O)[O-])n1CC(C)O (stereo not given) [Secnidazole] + CCCCNC(=O)OCC#CI [3-iodo-2-propynyl butylcarbamate (IPBC)] | 95.9 ± 13 | 94.5 ± 9.8
4 | CCCCCNC(=N)N/N=C/c1c[nH]c2ccc(OC)cc12 [Tegaserod maleate] + CCCCNC(=O)OCC#CI [3-iodo-2-propynyl butylcarbamate (IPBC)] | 5.4 | 5.24 ± 0.21
5 | N[C@@H]1CONC1=O [D-cycloserine] + CCCCNC(=O)OCC#CI [3-iodo-2-propynyl butylcarbamate (IPBC)] | 86.2 ± 1.1 | 90.3 ± 1.8
6 | CC12CC3CC(C)(C1)CC(N)(C3)C2 [Memantine Hydrochloride] + CCCCNC(=O)OCC#CI [3-iodo-2-propynyl butylcarbamate (IPBC)] | 109 ± 3 | 108 ± 4.2
7 | CCCCC[C@H](O)/C=C/[C@H]1[C@H](O)CC(=O)[C@@H]1CCCCCCC(=O)O [Alprostadil] + CCCCNC(=O)OCC#CI [3-iodo-2-propynyl butylcarbamate (IPBC)] | 108 ± 3.3 | 107 ± 2.8
8 | COc1ccccc1Oc1c(NS(=O)(=O)c2ccc(C(C)(C)C)cc2)nc(-c2ncccn2)nc1OCCO [Bosentan] + CCCCNC(=O)OCC#CI [3-iodo-2-propynyl butylcarbamate (IPBC)] | 117 ± 2.4 | 114 ± 5.8
9 | C[C@]12CCC(=O)C(O)=C1CC[C@@H]1[C@@H]2CC[C@]2(C)C(=O)CC[C@@H]12 [Formestane] + CCCCNC(=O)OCC#CI [3-iodo-2-propynyl butylcarbamate (IPBC)] | 71.5 ± 3.8 | 91.2 ± 1.1
10 | CC(CN(C)C)CN1c2ccccc2Sc2ccccc21 (stereo not given) [Trimeprazine tartrate] + CCCCNC(=O)OCC#CI [3-iodo-2-propynyl butylcarbamate (IPBC)] | 71.5 ± 3.8 | 92 ± 3.9
11 | CN1CCN(CCCN2c3ccccc3Sc3ccc(Cl)cc32)CC1 [Prochlorperazine dimaleate] + CCCCNC(=O)OCC#CI [3-iodo-2-propynyl butylcarbamate (IPBC)] | 3.18 | 2.73 ± 0.21
12 | COc1ccc2[nH]cc(CCNC(C)=O)c2c1 [Melatonin] + CCCCNC(=O)OCC#CI [3-iodo-2-propynyl butylcarbamate (IPBC)] | 82.9 ± 4.1 | 92.3 ± 4
13 | CN(C)CCOC1=Cc2ccccc2Sc2ccc(Cl)cc21 [Zotepine] + CCCCNC(=O)OCC#CI [3-iodo-2-propynyl butylcarbamate (IPBC)] | 38.6 ± 0.16 | 97.7
14 | CC(C)(C)NCC(O)COc1cccc2c1CC(O)C(O)C2 (stereo not given) [Nadolol] + CCCCNC(=O)OCC#CI [3-iodo-2-propynyl butylcarbamate (IPBC)] | 102 ± 19 | 100 ± 10
15 | CN(C)CC/C=C1\c2ccccc2CSc2ccccc21 [Dosulepin hydrochloride] + CCCCNC(=O)OCC#CI [3-iodo-2-propynyl butylcarbamate (IPBC)] | 77.5 | 99 ± 1.1
16 | CN(C)CCCN1c2ccccc2CCc2ccc(Cl)cc21 [Clomipramine hydrochloride] + CCCCNC(=O)OCC#CI [3-iodo-2-propynyl butylcarbamate (IPBC)] | 59.6 ± 1.4 | 93.2 ± 2
17 | Cc1cccc(C)c1NC(=O)CN1CCN(CCCC(c2ccc(F)cc2)c2ccc(F)cc2)CC1 [Lidoflazine] + CCCCNC(=O)OCC#CI [3-iodo-2-propynyl butylcarbamate (IPBC)] | 10.3 ± 1.1 | 78.6 ± 7.7
18 | COc1ccccc1OCC(O)CN1CCN(CC(=O)Nc2c(C)cccc2C)CC1 (stereo not given) [Ranolazine] + CCCCNC(=O)OCC#CI [3-iodo-2-propynyl butylcarbamate (IPBC)] | 89.7 ± 2.4 | 94.2 ± 2.7
19 | CN1CCCCC1CCN1c2ccccc2Sc2ccc([S+](C)[O-])cc21 (stereo not given) [Mesoridazine besylate] + CCCCNC(=O)OCC#CI [3-iodo-2-propynyl butylcarbamate (IPBC)] | 72.6 ± 2.4 | 89.25 ± 0.52
20 | CN(C)CCC=C1c2ccccc2C=Cc2ccccc21 [Cyclobenzaprine hydrochloride] + CCCCNC(=O)OCC#CI [3-iodo-2-propynyl butylcarbamate (IPBC)] | 65.1 | 88.41 ± 0.73

Row | Compound | growth yield (40 h) [%] | growth yield (72 h) [%]
21 | O=C1CCC(N2C(=O)c3ccccc3C2=O)C(=O)N1 (stereo not given) [Thalidomide] + CCCCNC(=O)OCC#CI [3-iodo-2-propynyl butylcarbamate (IPBC)] | 95.3 ± 3.2 | 101 ± 4.4
22 | CO/N=C1\CN(c2nc3c(cc2F)c(=O)c(C(=O)O)cn3C2CC2)CC1CN (stereo not given) [Gemifloxacin mesylate] + CCCCNC(=O)OCC#CI [3-iodo-2-propynyl butylcarbamate (IPBC)] | 103 ± 17 | 104 ± 11
23 | OCCOCCN1CCN(C2=Nc3ccccc3Sc3ccccc32)CC1 [Quetiapine hemifumarate] + CCCCNC(=O)OCC#CI [3-iodo-2-propynyl butylcarbamate (IPBC)] | 72.75 ± 0.64 | 85.7 ± 3.2
24 | Clc1ccc2c(c1)C(N1CCNCC1)=Nc1ccccc1O2 [Amoxapine] + CCCCNC(=O)OCC#CI [3-iodo-2-propynyl butylcarbamate (IPBC)] | 81.3 ± 6 | 99.9 ± 7
25 | CN(C)CCOC(c1ccc(Cl)cc1)c1ccccn1 (stereo not given) [Carbinoxamine maleate salt] + CCCCNC(=O)OCC#CI [3-iodo-2-propynyl butylcarbamate (IPBC)] | 103 ± 9.4 | 102 ± 4.9
26 | CN(C)CCCN1c2ccccc2Sc2ccc(Cl)cc21 [Chlorpromazine hydrochloride] + CCCCNC(=O)OCC#CI [3-iodo-2-propynyl butylcarbamate (IPBC)] | 52.4 ± 4.1 | 87.2 ± 2.2
27 | OCCN1CCN(CC/C=C2/c3ccccc3Sc3ccc(Cl)cc32)CC1 [Zuclopenthixol dihydrochloride] + CCCCNC(=O)OCC#CI [3-iodo-2-propynyl butylcarbamate (IPBC)] | 4.92 ± 0.16 | 3.57 ± 0.21
28 | CC(C)(C)NC[C@H](O)COc1ccccc1C1CCCC1 [Penbutolol sulfate] + CCCCNC(=O)OCC#CI [3-iodo-2-propynyl butylcarbamate (IPBC)] | 74.8 ± 6.2 | 91.56 ± 0.73
29 | O=c1n(CCCN2CCN(c3cccc(Cl)c3)CC2)nc2ccccn12 [Trazodone hydrochloride] + CCCCNC(=O)OCC#CI [3-iodo-2-propynyl butylcarbamate (IPBC)] | 51 ± 1.1 | 86.1 ± 0.94
30 | CNCC(O)c1ccc(OC(=O)C(C)(C)C)c(OC(=O)C(C)(C)C)c1 (stereo not given) [Dipivefrin hydrochloride] + CCCCNC(=O)OCC#CI [3-iodo-2-propynyl butylcarbamate (IPBC)] | 79.4 ± 1.3 | 88.83 ± 0.1
31 | c1ccc2[nH]c(-c3cscn3)nc2c1 [Tiabendazole] + CCCCNC(=O)OCC#CI [3-iodo-2-propynyl butylcarbamate (IPBC)] | 4.7652 ± 1.4e-15 | 3.3561 ± 1.3e-15
32 | O=C(CCCCCCC(=O)Nc1ccccc1)NO [Vorinostat] + CCCCNC(=O)OCC#CI [3-iodo-2-propynyl butylcarbamate (IPBC)] | 107 ± 9.5 | 99.5 ± 3.9
33 | CSc1ccc2c(c1)N(CCC1CCCCN1C)c1ccccc1S2 (stereo not given) [Thioridazine hydrochloride] + CCCCNC(=O)OCC#CI [3-iodo-2-propynyl butylcarbamate (IPBC)] | 3.81 ± 0.64 | 2.94 ± 0.21
34 | COc1cc2nc(N3CCN(C(=O)c4ccco4)CC3)nc(N)c2cc1OC [Prazosin hydrochloride] + CCCCNC(=O)OCC#CI [3-iodo-2-propynyl butylcarbamate (IPBC)] | 84.82 ± 0.32 | 92.6 ± 1.1
35 | OCCN1CCN(CCCN2c3ccccc3Sc3ccc(Cl)cc32)CC1 [Perphenazine] + CCCCNC(=O)OCC#CI [3-iodo-2-propynyl butylcarbamate (IPBC)] | 4.29 ± 0.48 | 2.94 ± 0.42
36 | CN1CCN(CCCN2c3ccccc3Sc3ccc(S(=O)(=O)N(C)C)cc32)CC1 [Thioproperazine dimesylate] + CCCCNC(=O)OCC#CI [3-iodo-2-propynyl butylcarbamate (IPBC)] | 37.8 ± 0.95 | 97.1 ± 5
37 | O=C1NCN(c2ccccc2)C12CCN(CCCC(c1ccc(F)cc1)c1ccc(F)cc1)CC2 [Fluspirilen] + CCCCNC(=O)OCC#CI [3-iodo-2-propynyl butylcarbamate (IPBC)] | 99.4 ± 6.3 | 118 ± 4.2
38 | CN1CCC[C@@H]1CCO[C@](C)(c1ccccc1)c1ccc(Cl)cc1 [Clemastine fumarate] + CCCCNC(=O)OCC#CI [3-iodo-2-propynyl butylcarbamate (IPBC)] | 53.2 ± 1.8 | 92.4 ± 0.94
39 | COc1ccc2c(c1)N(C[C@H](C)CN(C)C)c1ccccc1S2 [Methotrimeprazine maleat salt] + CCCCNC(=O)OCC#CI [3-iodo-2-propynyl butylcarbamate (IPBC)] | 76.4 ± 1.4 | 92.61 ± 0.32
40 | CN(C)CC/C=C1/c2ccccc2Sc2ccc(Cl)cc21 [Chlorprothixene hydrochloride] + CCCCNC(=O)OCC#CI [3-iodo-2-propynyl butylcarbamate (IPBC)] | 24.5 ± 7.9 | 83.6 ± 8.9

Reference: the supplement of paper PMC8007513
